Data reported in PubChem BioAssay (Tox21).
Results filed as inconclusive are left out. Active and inactive are the calls of the source. Unless noted, the call rests on the fitted dose curve; in most records, active means well fitted curve in the direction sought with a large enough effect in the repeat runs; inconclusive means weak or mixed curves; inactive means no such curve, though single readings can be large; an effect the other way counts as inactive or inconclusive.

How the values were obtained:
[1] = qHTS assay for small molecule agonists of the p53 signaling pathway (AID 651631; calls by dose curve; further: nearly all actives have a fitted effect of over 15% in size)
How it was run: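 HCT-116 cells carrying a stable p53 response element–beta-lactamase reporter were plated, rested 5 h at 37 °C, then exposed to compound in DMSO for 16 h at 37 °C; reporter activity was read as FRET substrate fluorescence after 2 h at room temperature.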

[2] = qHTS assay for small molecules that induce genotoxicity in human embryonic kidney cells expressing luciferase-tagged ATAD5 (AID 651632); further: nearly all actives have a fitted effect of over 15% in size
How it was run: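 A rise in luciferase signal from ATAD5-tagged HEK293T cells marks genetic stress. Cells were exposed to compounds for 16 hr at 37C, 5% CO2, then luciferase was quantified after a 30 min room-temperature incubation with Amplite.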

[3] = qHTS assay for small molecule agonists of the p53 signaling pathway - cell viability (AID 651633; calls by dose curve; further: series mostly up to about 83 µM; nearly all actives have a fitted effect of over 30% in size)
How it was run: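 p53RE-bla cells were treated with compound for 16 hours at 37 C. Cytotoxicity was then measured as CellTiter-Glo luminescence after 30 min at room temperature.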

[4] = qHTS assay for small molecule disruptors of the mitochondrial membrane potential - cell viability (AID 720634; calls by dose curve;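 further: human HepG2 liver cancer cells; series mostly up to about 83 µM; nearly all actives have a fitted effect of over 20% in size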)
How it was run: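 Cytotoxicity was quantified from ATP content by CellTiter-Glo luminescence in the same wells as the MMP dye read-out. HepG2 (2,000 cells/well) were plated overnight and exposed to compounds for 1 hr at 37 C.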

[5] = qHTS assay to test for compound auto fluorescence at 590 nm (red) in HepG2 cells (AID 720674)
How it was run: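 HepG2 cells, 2,000 per well in MEM with 10% FBS, attached overnight at 37 C, then got 23 nL compound or DMSO. After 1 hr at 37 C, 5% CO2, red fluorescence was read at 540/590 nm against Rose Bengal sodium as reference.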

[6] = qHTS assay to test for compound auto fluorescence at 535 nm (green) in HepG2 cells (AID 720675)
[7] = qHTS assay to test for compound auto fluorescence at 460 nm (blue) in HEK293 cells (AID 720678)
How it was run: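 HEK293 cells (2,000 per well, medium with 10% dialyzed FBS) attached for 4-5 hr at 37C, then received compound and stood overnight at 37C, 5% CO2. Blue fluorescence was read at Ex/Em 405/460 nm and expressed relative to triamterene.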

[8] = qHTS assay to test for compound auto fluorescence at 590 nm (red) in HEK293 cells (AID 720679)
How it was run: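 HEK293 cells (2,000/well, medium with 10% dialyzed FBS) attached for 4-5 hr at 37C, received 23 nL compound and were incubated overnight at 37C, 5% CO2. Red fluorescence was then read at 540/590nm Ex/Em, referenced to Rose Bengal sodium.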

[9] = qHTS assay to test for compound auto fluorescence at 535 nm (green) in HEK293 cells (AID 720680)
[10] = qHTS assay to test for compound auto fluorescence at 460 nm (blue) in HEK293 cell free culture (AID 720681)
How it was run: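 Compounds were added to cell-free DMEM with 10% FBS and fluorescence read directly. The blue channel used 405 nm excitation and 460 nm emission, with triamterene as the reference fluorophore.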

[11] = qHTS assay to test for compound auto fluorescence at 535 nm (green) in HEK293 cell free culture (AID 720682)
How it was run: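 Read-out: 485/535 nm fluorescence intensity, calibrated against fluorescein. Medium only (DMEM + 10% FBS, no cells); test compound or DMSO vehicle added by pintool before plate reading.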

[12] = qHTS assay to test for compound auto fluorescence at 590 nm (red) in HEK293 cell free culture (AID 720683)
How it was run: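 Cell-free wells of DMEM with 10% FBS received compound, and intrinsic fluorescence was read at excitation/emission 540/590 nm. Values expressed as equivalence to Rose Bengal sodium.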

[13] = qHTS assay to test for compound auto fluorescence at 590 nm (red) in HepG2 cell free culture (AID 720684)
How it was run: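 Auto fluorescence equivalency versus Rose Bengal sodium, red channel Ex/Em 540/590 nm; compounds in cell-free MEM/10% FBS; DMSO vehicle control.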

[14] = qHTS assay to test for compound auto fluorescence at 460 nm (blue) in HepG2 cell free culture (AID 720685)
How it was run: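 Cell-free plates of MEM plus 10% FBS received 23 nL compound or DMSO vehicle; blue-channel (405/460 nm) intensity scored against triamterene as reference fluorophore.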

[15] = qHTS assay to test for compound auto fluorescence at 535 nm (green) in HepG2 cell free culture (AID 720686)
[16] = qHTS assay to test for compound auto fluorescence at 460 nm (blue) in HepG2 cells (AID 720687)
How it was run: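 HepG2 cells in MEM with 10% FBS, attached overnight at 37 C, were exposed to compound or DMSO for 1 hr at 37 C, 5% CO2. Blue fluorescence was read at 405/460 nm, with triamterene as reference fluorophore.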

[17] = target: Glucocorticoid receptor (Homo sapiens) (UniProt P04150); experiment: qHTS assay to identify small molecule agonists of the glucocorticoid receptor (GR) signaling pathway (AID 720691; active means well fitted activation curve with a large enough effect in the signal ratio in the repeat runs, not every such curve was filed as active; the % refers to the signal ratio)
Sequence of Glucocorticoid receptor (Homo sapiens) (P04150 whole entry, looked up): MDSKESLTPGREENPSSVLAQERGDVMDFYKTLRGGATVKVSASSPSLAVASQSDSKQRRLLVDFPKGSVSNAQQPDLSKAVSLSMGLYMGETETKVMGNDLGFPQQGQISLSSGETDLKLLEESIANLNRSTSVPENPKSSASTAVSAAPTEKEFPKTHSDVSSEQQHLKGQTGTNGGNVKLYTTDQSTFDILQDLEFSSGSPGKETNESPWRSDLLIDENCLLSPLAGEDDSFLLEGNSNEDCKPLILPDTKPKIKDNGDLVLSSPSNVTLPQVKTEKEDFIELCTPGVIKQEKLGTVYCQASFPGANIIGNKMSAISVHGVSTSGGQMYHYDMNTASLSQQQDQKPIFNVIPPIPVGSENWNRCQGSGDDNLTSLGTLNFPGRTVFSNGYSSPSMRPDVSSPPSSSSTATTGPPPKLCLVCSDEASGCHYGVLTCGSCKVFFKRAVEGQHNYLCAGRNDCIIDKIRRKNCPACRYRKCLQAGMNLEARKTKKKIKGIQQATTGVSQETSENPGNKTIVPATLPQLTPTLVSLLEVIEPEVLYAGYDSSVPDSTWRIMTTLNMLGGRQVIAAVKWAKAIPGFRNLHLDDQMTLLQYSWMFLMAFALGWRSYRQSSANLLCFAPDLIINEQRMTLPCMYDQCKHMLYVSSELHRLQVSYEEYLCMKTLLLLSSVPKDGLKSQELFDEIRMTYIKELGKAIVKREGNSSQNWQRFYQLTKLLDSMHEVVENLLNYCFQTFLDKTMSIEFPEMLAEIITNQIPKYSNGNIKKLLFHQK
How it was run: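 Agonist-mode qHTS in HeLa cells stably expressing a glucocorticoid-response-element beta-lactamase reporter. Fluorescence intensity read with FRET substrate (2 h, room temperature) after 18 h compound treatment at 37 C.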

[18] = target: Glucocorticoid receptor (Homo sapiens) (UniProt P04150); experiment: qHTS assay to identify small molecule antagonists of the glucocorticoid receptor (GR) signaling pathway (AID 720692; active means well fitted inhibition curve with a large enough effect in the signal ratio in the repeat runs, not every such curve was filed as active; the % refers to the signal ratio)
How it was run: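 Inhibition of dexamethasone-driven (5 nM final) beta-lactamase expression was measured in GRE-reporter HeLa cells over 18 h at 37C. Fluorescence was read after 2 h with the B/G FRET substrate at room temperature.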

[19] = qHTS assay for small molecules that induce genotoxicity in human embryonic kidney cells expressing luciferase-tagged ATAD5 - cell viability (AID 651634; calls by dose curve; further: nearly all actives have a fitted effect of over 25% in size)
How it was run: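 Cytotoxicity counter-readout: after 15.5 hr compound treatment at 37C, live-cell protease activity in ATAD5-luciferase HEK293T cells measured by CellTiter-Fluor fluorescence, 30 min development at 37C.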

[20] = qHTS assay for small molecule disruptors of the mitochondrial membrane potential (AID 720635)
How it was run: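 HepG2 cells exposed to compound 1 hr at 37C, then Mito-MPS dye 30 min. Ratio read of aggregate (540/590 nm) versus monomer (490/535 nm) fluorescence.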
On the % scale 0 is the no-effect control and ±100 the full control effect.

CC1=CC(=O)[C@H]2C[C@@H]1C2(C)C
inactive: Potency [1] | Potency [2] | Potency [3] | outcome [4] | outcome [5] | outcome [6] | outcome [7] | outcome [8] | outcome [9] | outcome [10] | outcome [11] | outcome [12] | outcome [13] | outcome [14] | outcome [15] | outcome [16] | Potency [17] | Potency [18]

CCC(C)(CN(C)C)OC(=O)c1ccccc1 (stereo not given)
inactive: Potency [1] | Potency [3] | Potency [19] | outcome [4] | Potency [20] | fluorescence, % of fluorescein control [6] -0.164% [at 18.6 µM] | fluorescence, % of triamterene [7] 0.148% [at 18.6 µM] | fluorescence, % of fluorescent control [8] 0.273% [at 18.6 µM] | fluorescence, % of fluorescein [9] -0.0159% [at 18.6 µM] | fluorescence, % of fluorescent control [10] -0.0658% [at 18.6 µM] | activity change [11] -0.158% [at 18.6 µM] | fluorescence, % of fluorescent control [12] -0.827% [at 18.6 µM] | fluorescence, % of Rose Bengal [13] -0.0837% [at 18.6 µM] | fluorescence, % of fluorescent control [14] 0.131% [at 18.6 µM] | fluorescence, % of fluorescent control [16] -0.0227% [at 18.6 µM] | Potency [17] | Potency [18]

CCN(CC#N)c1cccc(C)c1
inactive: Potency [1] | Potency [2] | Potency [3] | outcome [4] | outcome [5] | outcome [6] | outcome [7] | outcome [8] | outcome [9] | outcome [11] | outcome [12] | outcome [13] | outcome [14] | outcome [15] | outcome [16]

CC(C)COC(=O)c1ccc(N)cc1
inactive: Potency [1] | Potency [3] | Potency [19] | outcome [4] | outcome [5] | outcome [7] | outcome [8] | outcome [11] | outcome [12] | outcome [13] | outcome [14] | outcome [15] | outcome [16] | Potency [17] | Potency [18]
